Measured values as given in PMC5540273 (PLoS ONE, 2017).

test system: NDR2; conditions: concentration: 1 μM, replicates: in singlicate; n = 1
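Note: KINOMEscan kinase panel screen.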

Row | SMILES | %Inh [%]
1 | Cc1cccc(-c2nc(-c3ccc(S(C)(=O)=O)cc3)sc2-c2ccncc2)c1 | 14
2 | Nc1nc(-c2ccc3c(N)n[nH]c3c2)cc(N2CCCC2)n1 [GSK2227430] | 0
3 | NCC(NC(=O)c1cc(-c2cn[nH]c2)c(-c2ccnc3[nH]ccc23)s1)c1ccccc1.O=C(O)C(F)(F)F.O=C(O)C(F)(F)F (centres unmarked) [GSK1325775] | 70
4 | Cc1c(Cn2c(C)nn3c(=O)cc(N4CCOC(C)C4)nc23)cccc1C(F)(F)F (centres unmarked) [GSK2344444] | 0
5 | O=C(Nc1cccc(-c2nn3ncccc3c2-c2ccnc(Nc3cccc(C(F)(F)F)c3)n2)c1)c1c(F)cccc1F [GSK299495] | 0
6 | N#Cc1c(N2CCOCC2)sc(-c2ccn[nH]2)c1-c1ccc(Cl)cc1 | 0
7 | CCc1nc(-c2cccc(C)c2)c(-c2ccnc(NCc3ccccc3)c2)s1 | 0
8 | Nc1nccc(-c2c(-c3ccc(F)cc3)ncn2C2CCN(CC(F)(F)F)CC2)n1 [SB-236560] | 0
9 | CC(=O)Nc1ccc(COc2ccc(Nc3ccnc4cc(-c5ccccn5)ccc34)cc2)cc1.Cl [GW440148] | 37
10 | O=C(NCCCN1CCOCC1)c1cccc(Nc2nccc(Nc3ccc(Oc4ccccc4)cc3)n2)c1 [GW663929] | 41
11 | COc1cc2c(cc1OCCN1CCN(C)CC1)ncc1c3ccc(C#N)cc3[nH]c21 | 0
12 | COc1ccc(Nc2ncc(C#N)c(Nc3ccccc3C(N)=O)n2)cc1N1CCN(C)CC1.Cl [GSK1558669] | 75
13 | Cn1ccc2ncnc(Oc3ccc(NC(=O)Nc4ccncc4)c(Cl)c3)c21 | 17
14 | COc1cc2c(cc1OC[C@@H](O)CO)ncc1c3ccc(C#N)cc3[nH]c21 | 15
15 | Cc1cn2c(=O)cc(N3CCOCC3)nc2n1Cc1cccc(Cl)c1Cl [GSK2334006] | 0
16 | Cn1cc(-c2ccc3c(c2)CCN3C(=O)Cc2ccccc2Cl)c2c(N)ncnc21 [GSK2608885] | 0
17 | NS(=O)(=O)c1cccc(-c2ccc3nccc(-c4cccc(S(N)(=O)=O)c4)c3c2)c1 [GW867253] | 19
18 | Cl.Oc1cccc(Nc2ccnc3cc(-c4ccncc4)ccc23)c1 [GW494601] | 37

Row | SMILES | %Inh [%]
19 | [2H]C([2H])(c1cccc(C(F)(F)F)c1C)n1ccn2c(=O)nc(N3CCOCC3)cc12 [GSK2336394] | 0
20 | Cl.Nc1ncnc2occ(-c3ccc(NC(=O)Nc4cc(C(F)(F)F)ccc4F)cc3)c12 [SB-707548] | 40
21 | O=C1NC(=O)C(N2CCc3ccccc32)=C1c1cccc(Cl)c1 [SB-408010] | 7
22 | C[C@@H](Oc1cc(-n2cnc3ccc(NC(=O)NC(C)(C)C)cc32)sc1C(N)=O)c1ccccc1Cl [GSK346294] | 17
23 | O=c1cc(N2CCOCC2)nc2n(Cc3cccc(Cl)c3Cl)c(C3CC3)nn12 [GSK2358994] | 0
24 | CSc1ccc(-c2cc3ncnc(SCC(=O)O)c3s2)cc1 | 0
25 | c1ccc(-c2n[nH]cc2-c2ccnc3ccccc23)nc1 [GW271431] | 0
26 | O=C(NCCNc1ccnc(Nc2ccc(F)cc2)n1)c1cc2ccccc2s1 [GSK1379874] | 0
27 | Fc1ccc(-c2ncn(CCCN3CCOCC3)c2-c2cccnc2)cc1 [SB-211743] | 10
28 | Cc1ccc(NC(=O)c2ccnc(N3CCN(C)CC3)c2)cc1-c1ccc(C(=O)NCC2CC2)cc1 [GW775604] | 0
29 | CN1c2ccc(CNc3ccc(F)cc3)cc2-c2c(cnn2C)S1(=O)=O | 0
30 | CNc1ncnc2[nH]ncc12 [SKF-18355] | 23
31 | COCCNC(=O)c1ccc(-c2cc(C(=O)NC3CC3)cc(F)c2C)cc1 [GW868318] | 21
32 | CCc1ccnc(/C=C/c2n[nH]c3cc(Sc4ccccc4C(=O)NC)ccc23)c1 | 0
33 | CC(C)Oc1ccc2c(-c3ccnc(Nc4ccc(N5CCN(C)CC5)cc4)n3)cnn2n1 [GW696155] | 52
34 | c1ccc(-c2cc(-c3c[nH]nc3-c3ccccn3)ccn2)cc1 [GW576604] | 23
35 | Fc1ccc(-c2ncn(CCCN3CCOCC3)c2-c2ccccn2)cc1 [SB-211742] | 0
